Here are results for eight molecules from the supplement of paper PMC3342239.

Counter-ions that a name gives are not always drawn.

For the assay, the system named is Saccharomyces cerevisiae. In words: fraction of cells in G1 phase (DNA content, flow cytometry); higher = more cells with unreplicated DNA (G1 delay). To be noted: temperature: 30 C; YPD; JTY2953 pdr5 snq2 (sensitized); drug added to: cultures diluted from stationary phase; 6-7 h. An outline of the steps:
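Yeast (S. cerevisiae) in YPD at 30°C was treated with library drugs, and cells were then fixed in ethanol, stained with SYTOX Green and counted by flow cytometry over 10,000 events. Sensitized JTY2953 diluted 1∶200 from an overnight culture got a final 20 µg/ml and was fixed 6–7 h later; other runs dosed dividing JTY2953 (fixed at 6 h) or BY4741 (fixed at 4.33 h). G1 fraction means the Dean-Jett-Fox G1 peak area relative to the G1 and G2/M areas together.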
(In flow cytometry, cells or beads pass a laser one at a time.)
With `Clc1cccc(Cl)c1NC1=NCCN1` [Clonidine HCl] (75.0469 µM), the “fraction of cells in G1 phase” value stood at 0.504.
For `Cc1c(-c2cnccn2)ssc1=S` [Oltipraz] (88.3617 µM) the value was 0.503; for `O=C(N[C@H](CO)[C@H](O)c1ccc([N+](=O)[O-])cc1)C(Cl)Cl` [Chloramphenicol] (61.8937 µM), 0.482; for `CC(C)Cn1cnc2c(N)nc3ccccc3c21` [Imiquimod] (83.2257 µM), 0.484.
For `CC(COc1ccccc1)N(CCCl)Cc1ccccc1` (stereo not drawn) [Phenoxybenzamine HCl] (58.7717 µM) the value was 0.514.
For `C=C1/C(=C\C=C2/CCC[C@]3(C)[C@@H]([C@H](C)CCCC(C)(C)O)CC[C@@H]23)C[C@@H](O)C[C@@H]1O` [Calcitriol] (48.0019 µM) the value was 0.565; for `CC(C)(O/N=C(\C(=O)N[C@@H]1C(=O)N2C(C(=O)[O-])=C(C[n+]3ccccc3)CS[C@H]12)c1csc(N)n1)C(=O)O` [Ceftazidime] (36.5909 µM), 0.486.
For the molecule `COc1ccccc1Oc1c(NS(=O)(=O)c2ccc(C(C)(C)C)cc2)nc(-c2ncccn2)nc1OCCO` [Bosentan] (36.2564 µM), the “fraction of cells in G1 phase” value came out at 0.497.
